Results: PubChem BioAssay (NCATS)
Several values for one entry are separate records, joined by “and”; a condition that tells them apart may be missing. Equal entries are not always repeated. Inconclusive results are not listed. Activity calls are given as the source filed them. Calls come from the whole dose curve; as a rule, active = well fitted curve in the direction sought with a large enough effect; inconclusive = small, poorly fitted or top-dose-only effect, or another doubt; inactive = no such curve, though single readings can be large or run the other way.

assay: qHTS Assay for Identifying Gametocytocidal Compounds (AID 743244);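 for max response: actives lower the fluorescent signal which means gametocytes are killed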; settings: P. falciparum 3D7 stage III-V gametocytes, alamarBlue, 72 h; max response: hits give low values
Summary of the method: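 3D7 gametocytes, stages III–V, 20,000/well; cpd 72 h, 37 °C/5% CO2; + alamarBlue 24 h; fluor. Ex 525/Em 598.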
% is set by controls: 0 for no effect and ±100 for the full control effect; potency is the fitted concentration of half-maximal effect.

Structure (SMILES)	max response	Potency
c1cc2c(c(N3CCNCC3)c1)OCCO2	-8.91% (inactive)	
CCC1(c2ccccc2)CCC(=O)NC1=O (stereo not given)	-3.28% (inactive)	
COc1ccc(OC)c(CC(C)N)c1 (stereo not given)	-18.6% (inactive)	
COc1ccc2c3c1O[C@H]1[C@@H](O)C=C[C@H]4[C@@H](C2)N(C)CC[C@@]341	7.49% (inactive)	
CCOC(=O)NC(O)C(Cl)(Cl)Cl (stereo not given)	9.34% (inactive)	
CNC(C)Cc1ccccc1OC (stereo not given)	0.178% (inactive)	
O=C(N[C@H]1N=C(c2ccccc2F)c2cccc3c2N(CC3)C1=O)c1cc2ccccc2[nH]1	-4.83% (inactive)	
C[C@@H]1CN(C2CCC(C#N)(c3ccc(F)cc3)CC2)CC[C@]1(C(=O)O)c1ccccc1 (stereo not given in full)	-3.29% (inactive)	
CCCCCOc1ccc(C2SC(=O)NC2=O)cc1OCC (stereo not given)	38.7% (inactive)	
COc1ccc(CN2CCNCC2)c(OC)c1OC	-9.77% (inactive)	
CCCCC1C(=O)NC(=O)N(C2CCCCC2)C1=O (stereo not given)	-2.42% (inactive)	
CN(C)CCc1c[nH]c2ccccc12	16.8% (inactive)	
C[C@@H]1CC[C@H]2[C@@H](C)C(=O)O[C@@H]3O[C@@]4(C)CC[C@@H]1[C@]32OO4		0.132 µM (active)
Cc1c(Cl)c(=O)oc2cc(OP(=O)(OCCCl)OCCCl)ccc12	22.1% (inactive)	
CN1C(=O)[C@@H](NC(=O)c2cc3ccccc3[nH]2)N=C(c2ccccc2)c2ccccc21	-6.73% (inactive)	
C[C@]12Cc3nonc3C[C@@H]1CC[C@@H]1[C@@H]2CC[C@@]2(C)[C@H]1CC[C@]2(C)O	-3.73% (inactive)	
CCN(CC)CCOC(=O)C(C)(c1ccccc1)c1ccccc1	10.8% (inactive)	
COc1cc(C[C@@H](C)N)c(OC)cc1Br	0.803% (inactive)	

Structure (SMILES)	max response	Potency
C[N+]1(CCC(C(N)=O)(c2ccccc2)c2ccccc2)CCCCC1	-5.02% (inactive)	
CN(C)CCc1c[nH]c2ccc(O)cc12	-10.2% (inactive)	
CC(C)[N+](C)(CCC(C(N)=O)(c1ccccc1)c1ccccc1)C(C)C	0.0209% (inactive)	
COc1cc(CC(C)N)cc2c1OCO2 (stereo not given)	-6.22% (inactive)	
CN1C(=O)CN=C(c2ccccc2)c2cc(Cl)ccc21	-5.96% (inactive)	
C[N+](C)(C)CCOC(=O)C(O)(c1ccccc1)c1ccccc1	-1.74% (inactive)	
CC1=C2[C@H]3OC(=O)[C@@H](C)[C@@H]3CC[C@@]2(C)C=CC1=O	4.47% (inactive)	
C[C@]12C=CC(=O)C=C1CC[C@@H]1[C@@H]2CC[C@@]2(C)[C@H]1CC[C@]2(C)O	-4.85% (inactive)	
C[C@H]1CNCCc2ccc(Cl)cc21	16.3% (inactive)	
COc1cc(N)c(Cl)cc1C(=O)NC1CN2CCC1CC2 (stereo not given)	-2.64% (inactive)	
Cc1nnc2n1-c1sc(CCC(=O)N3CCOCC3)cc1C(c1ccccc1Cl)=NC2	-5.44% (inactive) and -14.1% (inactive)	
CCN(CC)C(C)C(=O)c1ccccc1 (stereo not given)	2.91% (inactive)	
CC(C)C(Br)C(=O)NC(N)=O (stereo not given)	6.08% (inactive)	
NC1(c2ccccc2)CCCCC1	3.42% (inactive)	
CCS(=O)(=O)C(C)(C)S(=O)(=O)CC	4.59% (inactive)	
Clc1ccc(CO/N=C(\Cn2ccnc2)c2ccc(Cl)cc2Cl)c(Cl)c1		10 µM (active)
O=C(N[C@@H]1N=C(c2ccccc2F)c2cccc3c2N(CC3)C1=O)c1cc2ccccc2[nH]1	-8.36% (inactive)	
